Test [1] is described as follows: P-glycoprotein substrates identified in KB-3-1 adenocarcinoma cell line, qHTS therapeutic library screen (AID 1346986). Note: nearly all actives have a fitted effect of over 60% in size. The note with it: KB-3-1 parental cells viability, CellTiter-Glo, 72 h; series mostly up to 44.5 µM. The gist of the method:
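72 h cell-killing screen, 500 cells/well, CellTiter-Glo luminescence. Paired lines KB-3-1/KB-8-5-11; P-gp dependence checked by tariquidar co-treatment and HEK-293 MDR-19 versus empty-vector cells.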
In general terms: In qHTS, concentration-response curves come from the screen itself.

Test [2] is described as follows: P-glycoprotein substrates identified in KB-8-5-11 adenocarcinoma cell line, qHTS therapeutic library screen (AID 1346987). Note: nearly all actives have a fitted effect of over 65% in size. Conditions: KB-8-5-11 (P-gp overexpressing) viability, CellTiter-Glo, 72 h; series mostly up to 44.5 µM. The gist of the method: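 Compounds are pinned in dose-response onto KB-8-5-11 cells (500 cells/well, colchicine-free medium) and left 72 h at 37 degree C. CellTiter-Glo luminescence then yields AC50 values.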

Inconclusive results are not listed. The source made the active and inactive calls. Calls come from the whole dose curve; as a rule, active = well fitted curve in the direction sought with a large enough effect; inconclusive = small, poorly fitted or top-dose-only effect, or another doubt; inactive = no such curve, though single readings can be large; an effect the other way counts as inactive or inconclusive.

For the molecule `NC[C@@H]1O[C@@H](O[C@@H]2[C@@H](O[C@@H]3O[C@H](CO)[C@@H](O)[C@H]3O)[C@H](O)[C@@H](N)C[C@H]2N)[C@@H](N)[C@H](O)[C@H]1O`, the outcome in test [1] and in test [2] was “inactive [at 9.29 µM]” throughout.

Regarding `O=C(COCC(=O)N1CCN(C(c2ccccc2)c2ccccc2)CC1)Nc1ccc(Cl)cc1C(=O)O`, the Potency entry in test [1] and in test [2] was “inactive” each time.

With `CC1=CC(=O)[C@]2(O[C@@H]3O[C@@H](C)[C@H](O)[C@@H](O)[C@H]3O)C=CO[C@@H](O[C@@H]3O[C@H](CO)[C@@H](O)[C@H](O)[C@H]3O)[C@H]12`, the Potency result in test [1] and in test [2] was “inactive” each time.

Regarding `COCCCc1sc(-c2ccccc2)nc1C(=O)Nc1ccccc1-c1nc2cc(CN3CCCC3)cnc2s1`, the Potency result in test [1] and in test [2] was “inactive” each time.

In the case of `CC(=O)N[C@H](Cc1c[nH]c2ccccc12)C(=O)OCc1cc(C(F)(F)F)cc(C(F)(F)F)c1`, the Potency result in test [1] and in test [2] was “inactive” throughout.

In the case of `COC(=O)C1=CO[C@@H](O[C@@H]2O[C@H](CO)[C@@H](O)[C@H](O)[C@H]2O)[C@H]2[C@@H]1[C@H](O)C[C@]2(C)O`, the Potency result in test [1] and in test [2] was “inactive” in each case.

In the case of `O=C(O)/C=C/c1ccc(O[C@@H]2O[C@H](CO)[C@@H](O)[C@H](O)[C@H]2O)cc1`, the Potency result in test [1] and in test [2] was “inactive” each time.

As for `COc1cccc(OC)c1-c1ccc(C[C@H](NC(=O)c2c(Cl)cccc2Cl)C(=O)O)cc1`, the Potency result in test [1] and in test [2] was “inactive” in each case.

For `FC(F)(F)Oc1ccc(-c2ccc3nnc(C(F)(F)F)n3c2)cc1`, the Potency entry in test [1] and in test [2] was “inactive” in each case.

For the molecule `C/C(=C\CCC1(C)C2CC3C(C2)C31C)C(=O)O` (stereo not drawn), the Potency entry in test [1] and in test [2] was “inactive” in each case.

Regarding `CC(O)C1NC(=O)C2CCCN2C1=O` (stereo not drawn), the Potency entry in test [1] and in test [2] was “inactive” each time.

For `Cc1onc(-c2c(Cl)cccc2Cl)c1CC(=O)NCc1ccc(OCC(F)(F)F)nc1`, the Potency entry in test [1] and in test [2] was “inactive” throughout.

With `C=C[C@@](C)(CCC=C(C)C)O[C@@H]1O[C@H](CO[C@@H]2OC[C@H](O)[C@H](O)[C@H]2O)[C@@H](O)[C@H](O)[C@H]1O`, the Potency entry in test [1] and in test [2] was “inactive” in each case.

As to `CCCCCOC(=O)Nc1nc(=O)n(C2O[C@H](C)[C@@H](O)[C@H]2O)cc1F` (stereo partly drawn), the Potency result in test [1] and in test [2] was “inactive” in each case.
